# From PubChem BioAssay
# SARS PLP yeast – SARS-CoV PLP inhibition in yeast | S. cerevisiae expressing SARS-CoV PLpro, growth rescue | Potency, µM (doses to about 32.9 µM), for the others: at the highest dose activity, positive = growth rescue, actives largely listed as activators | 330,000 tested, 0.19% active; calls by dose curve; note: 0% is about no effect; nearly all actives have a fitted effect of over 55% in size
# Sm TGR inh – S. mansoni TGR enzyme inhibition. AID 485364. purified TGR, DTNB reduction, TNB absorbance 405 nm. Q962Y6. 360,000 tested, 3% active. Potency, µM (titrated, usually from 114 µM), inactives show at the top dose activity change, negative = inhibition, hits mostly inhibitors; note: % is set by controls: 0 for no effect and ±100 for the full control effect; nearly all actives have a fitted effect of over 60% in size
#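 First, TGR (20 nM dispensed) and NADPH were mixed with compound. Second, a 15 min room-temperature incubation followed. Third, further NADPH and then DTNB were added to start the reaction. Finally, TNB absorbance was monitored kinetically.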
# Pf growth 48h – inhibits P. falciparum growth in the first generation, 48 h. 310,000 tested, 5.9% active. AID 504832. P. falciparum luciferase growth in erythrocytes, 48 h. Potency, µM (doses to about 28.7 µM), for the others: at the top dose activity change, negative = inhibition, actives largely listed as inhibitors; note: % is set by controls: 0 for no effect and ±100 for the full control effect
#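 A one-generation exposure of luciferase-tagged malaria parasites in RPMI 1640/Albumax erythrocyte culture, 37 C and 5% CO2. Inhibition is inferred from decreased luminescence after adding detection reagent.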
# Pf growth 96h – inhibits malaria parasite growth, 96 h | P. falciparum luciferase reporter growth, 96 h | Potency, µM (titrated, usually from 28.7 µM), without a hit: at the top dose activity change, negative = inhibition, hits mostly inhibitors | 320,000 tested, 6.9% active; note: % is set by controls: 0 for no effect and ±100 for the full control effect
#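 Compounds incubated with erythrocytes infected by luciferase-expressing P. falciparum (2% hematocrit, 0.05% parasitemia final) for 96 hours, 37 C in 5% CO2. Growth inhibition scored as decreased luciferase luminescence.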
# The depositor's hits bear a star; ? = inconclusive; . = no result shown; [ ] = dose if it differs, or a comment. Sampled rows, rich in hits. Any-hit rate of the full collection: about 12%. Unless noted, calls come from the whole dose curve; as a rule, active = well fitted curve in the direction sought with a large enough effect; inconclusive = small, poorly fitted or top-dose-only effect, or another doubt; inactive = no such curve, though single readings can be large; an effect the other way counts as inactive or inconclusive. Potency is the fitted concentration of half-maximal effect.
SMILES,SARS PLP yeast,Sm TGR inh,Pf growth 48h,Pf growth 96h
CC1CCCN(C(=O)CNC(=O)c2ccco2)C1 (centres undefined),4.4%,0.0%,270.1%,87.4%
Cn1c(=O)c2c(nc(SCCOc3ccc4ccc(=O)oc4c3)n2C)n(C)c1=O,9.9%,-1.7%,8.8%,13.1µM*
O=S(=O)(c1ccc2oc(=S)[nH]c2c1)N1CCOCC1,2.5%,0.0%,?,8.28µM*
Cc1cccc(C)c1NC(=O)C(=O)NCC1CCCN1S(=O)(=O)c1cccs1 (centres undefined),-1.9%,-0.6%,-13.9%,0.1%
CCCCN1C(=O)c2[nH]nc(-c3ccccc3O)c2C1c1cc(Br)c(O)c(OC)c1 (centres undefined),.,56.2µM*,.,.
CCOC(=O)c1c(N)n(C2CC(C)(C)NC(C)(C)C2)c2nc3ccccc3nc12,-11.7%,1.8%,10.4µM*,9.28µM*
CC(C)c1ccc(OCCCCCN2CCOCC2)cc1,-3.2%,2.8%,-10.6%[0.00184 µM],34.0%
CCC(C)NC(=O)Cn1c(=O)c2cccn2c2ccc(F)cc21 (centres undefined),.,-8.4%,.,.
CCOC(=O)Oc1c(OC)cc(C(=O)O[C@@H]2C[C@@H]3CN4CCc5c([nH]c6cc(OC)ccc56)[C@H]4C[C@@H]3[C@H](C(=O)OC)[C@H]2OC)cc1OC,.,-8.9%,2.62µM*,2.94µM*
C=C(c1ccccc1O)n1ccnc1,0.9%,-7.5%,.,?
Cn1c(=O)n(CC(=O)O)c(=O)c2c1nc1n2CCCN1CCc1ccccc1,1.6%,17.1%,-13.6%,?
O=C(CSc1nc2ccccc2o1)N1c2ccccc2Sc2ccccc21,-4.5%,-2.5%,?,53.4%
COc1ccc2nccc(C(N)=O)c2c1,-0.3%,9.3%,20.8%,0.0%
Clc1ccc2[nH]c3c(N4CCC5(CC4)OCCO5)ncnc3c2c1,-0.8%,15.6%,?,?
Cc1ccc(-c2nc3cc(Cl)ccc3o2)cc1NC(=O)c1cc2ccccc2o1,.,-11.3%,.,.
CS(=O)(=O)c1ccc([C@@H](O)[C@@H](CO)NC(=O)C(Cl)Cl)cc1,.,-1.2%,?,4.65µM*
CCOC(=O)c1ccc(S(=O)(=O)N2CCN(Cc3cc4c(cc3O)OCO4)CC2)cc1,2.0%,0.355µM*,-17.0%,5.9%
Cc1cccc(CCNC(=O)CN(c2ccc(C(C)C)cc2)S(=O)(=O)c2c(C)nn(C)c2C)c1,.,-1.9%,.,.
COc1ccc(C2c3[nH]c4ccccc4c3C[C@H]3C(=O)N(c4ccccc4C(=O)N4CCC[C@H]4C(=O)O)C(=O)N23)cc1 (some centres undefined),4.2%,5.1%,9.28µM*,?
CCCC(=O)c1ccc(N2CCN(C(=O)OCC)CC2)c(F)c1,3.0%,8.4%,4.8%,9.28µM*
COc1ccc(Br)cc1CNC(=O)C1CCCN(c2nc3ccccc3o2)C1 (centres undefined),1.0%,27.2%,4.3%,5.86µM*
CN(c1ccccc1)S(=O)(=O)c1ccc(C(=O)Nc2nnc(-c3ccco3)o2)cc1,11.6%,1.8%,?,7.38µM*
CCC(=O)N1CCN(c2ccccc2NC(=O)c2ccc(OC)c(Cl)c2)CC1,-0.6%,-7.7%,.,7.38µM*
Nc1nc2c(s1)CC(c1ccccc1)CC2 (centres undefined),-0.2%,-7.0%,21.4%,5.22µM*
CCOC(=O)[C@H]1[C@H]2COc3ccc(C)cc3[C@@H]2N2C(=O)c3cc(F)c(F)cc3NC(=O)[C@@]12C,0.1%,-10.0%,11.7µM*,?
SMILES,SARS PLP yeast,Sm TGR inh,Pf growth 48h,Pf growth 96h
O=C(NCCc1ccccc1Cl)c1ccc2c(c1)nc1n2CCCCC1,.,-7.1%,.,.
Brc1ccc(C[n+]2ccccc2)cc1,-2.6%,2.1%,2.94µM*,7.38µM*
Cc1sc2ncnc(N3CCN(S(=O)(=O)c4ccccc4)CC3)c2c1C,-1.5%,0.3%,13.1µM*,?
CCOC(=O)N1CCN(Cc2cc(Cl)c3cccnc3c2O)CC1,-5.9%,31.6µM*,2.62µM*,22.8%
CCOc1cc2[nH]c(=O)n(Cc3ccc(C(=O)N4CCN(c5ccccc5)CC4)cc3)c(=O)c2cc1OCC,.,-5.2%,.,.
CCN(C(=O)COC(=O)c1ccc([N+](=O)[O-])o1)c1cccc2ccccc12,-18.2%,.,.,.
Cc1ccc(-c2nc(CSc3nnc(C)n4c3cc3occc34)c(C)o2)cc1,.,1.0%,.,.
CC(=O)NC(c1ccco1)c1cc(Br)c2cccnc2c1O (centres undefined),-3.6%,?,?,?
O=C1CSC(c2ccccc2F)N1c1ccccc1 (centres undefined),-5.1%,-8.8%,-15.6%,8.28µM*
COC(=O)N1C(=O)[C@](c2ccccc2)(C2CCCCC2)N1C(=O)OC,-6.9%,5.01µM*,28.1%,62.3%
COc1ccc(CCNC(=O)CSc2nnnn2-c2cccc(C(C)=O)c2)cc1OC,.,1.6%,.,.
CCN(CC)c1ccc(/C=N/NC(=S)NC)c(O)c1,29.1%,-9.4%,?,-22.0%
O=C(Nc1cccc2c1CCCC2)c1ccccc1Cl,15.1%,0.0%,40.5%,-17.2%
CCN(CC)c1ccc(/C=N/Nc2cccc(C)c2)c(O)c1,-4.7%,10µM*,-4.2%,?
O=C(c1ccc2c(c1)N(Cc1ccccc1)C(=O)CS2)N1CCOCC1,-8.6%,-4.2%,-2.1%,13.1µM*
CCOC(=O)c1sc2ncn(CC(=O)Nc3ccc(C)cc3Br)c(=O)c2c1C,.,-2.6%,.,.
COc1cccc(C(=O)Nc2ccccc2C(=O)N2CCCC2)c1,10.6%,2.4%,.,-24.6%
CC(=O)Nc1ccc(NC(=O)c2ccc3c(c2)CCN3S(=O)(=O)c2ccc(Cl)cc2)cc1,.,1.3%,.,.
CCCCSc1nnc(CNC(=O)C23CC4CC(CC(C4)C2)C3)n1Cc1ccccc1,18.4%,-6.8%,13.1µM*,?
CCOC(=O)c1cccc(NC(=O)CCn2c(-c3ccc(F)cc3)cc(C(=O)OCC)c2C)c1,.,7.8%,.,.
Fc1ccc(CN2CC[C@H]3C=CCc4cccc(c43)C2)cc1,0.7%,-24.6%,10.4µM*,?
CC(C[N+](C)(C)C)OC(=O)C1(c2ccccc2)CCCC1 (centres undefined),0.1%,-7.7%,10.4µM*,?
NC(=O)C1(N2CCCCC2)CCN(C(=O)Nc2ccc(Cl)c(Cl)c2)CC1,.,2.0%,.,.
COc1ccccc1Nc1nnc(SCc2cc(=O)n3ccsc3n2)s1,-0.3%,-2.5%,?,4.65µM*
O=C(NCCC1=CCCCC1)c1ccc2c(c1)N(Cc1ccccc1)C(=O)CS2,7.2%,-2.7%,.,5.86µM*
CCn1cc(C(=O)NCC(OC)OC)c(=O)c2cc(S(=O)(=O)N3CCOCC3)ccc21,-0.8%,2.3%,4.9%,?
CN(C)c1ccc(NC(=O)CN2CCC(O)(c3ccccc3)CC2)cc1,0.3%,-13.9%,-1.7%,-23.1%
